# According to PubChem BioAssay (NCATS):
# Where “and” joins values, the source holds several entries; their conditions need not be identical. Equal values may be shown once. Inconclusive results are not listed. A call without a number means that no potency is given here. A structure can be active in one record and inactive in another. Calls of active or inactive are those of the source. Calls come from the whole dose curve; as a rule, active = well fitted curve in the direction sought with a large enough effect; inconclusive = small, poorly fitted or top-dose-only effect, or another doubt; inactive = no such curve, though single readings can be large; an effect the other way counts as inactive or inconclusive. Where a SMILES comes first, the peptide text is derived from it. [ ]: non-standard residue; d: D form. pGlu = O=C1CC[C@@H](C(=O)O)N1; Thz = O=C(O)[C@@H]1CSCN1
# Legend:
# [1] = biological target: Phospholipid hydroperoxide glutathione peroxidase GPX4 (Homo sapiens) (UniProt P36969); assay: Primary qHTS Assay for Inhibitors of Recombinant Selenoprotein Glutathione Peroxidase 4 (GPX4) (AID 1845192); details: recombinant GPX4, GR-coupled NADPH fluorescence, 15 min; series mostly up to 50 µM; note: nearly all actives have a fitted effect of over 65% in size; note: potency is the fitted concentration of half-maximal effect
# In short: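 Steps: GPX4 plus compound, 30 min RT; add GR/GSH/NADPH master mix; start with cumene hydroperoxide; read 340/450 nm fluorescence at 0 and 15 min. Finals were 200 nM GPX4, 1 mM GSH, 0.5 mM CHP, 0.5 mM NADPH, 100 nM GR.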
# [2] = biological target: Luciferin 4-monooxygenase (Photinus pyralis) (UniProt P08659); assay: Primary firefly luciferase (FLuc) qHTS assay for identification of artifact compounds. (AID 1845220); details: purified firefly luciferase, luminescence, 5 min; series mostly up to 54.1 µM; note: nearly all actives have a fitted effect of over 60% in size
# In short: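 Titrated compounds were incubated 15 min at RT, protected from light, with luciferin and ATP at 10 uM; reaction started with 10 nM FLuc, luminescence imaged at 5 min, and concentration-response fitted by Hill equation.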
# [3] = tested on: Nanoluciferase (engineered Oplophorus gracilirostris luciferase); assay: Primary Nanoluciferase (NLuc) qHTS assay for identification of artifact compounds. (AID 1845222); details: NLuc-conditioned medium, Nano-Glo luminescence, 5 min; series mostly up to 54.1 µM;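 note: NLuc secreted into diluted conditioned medium of S16 cells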
# In short: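 qHTS format, against NLuc in S16 cell-conditioned medium. Nano-Glo substrate 1:100 was added after 15 min at room temperature. Luminescence was taken after a further 5 min.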
# [4] = Primary redox qHTS assay for identification of artifact compounds. (AID 1845223); details: Amplex Red/HRP redox cycling with DTT, fluorescence; series mostly up to 53.8 µM
# In short: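 Redox-cycling detection via DTT (250 uM final) oxidation coupled to Amplex Red (25 uM)/HRP (250 mU/mL) in HBSS. 15 min preincubation plus 30 min after DTT, room temperature. Ex/Em 525/598 nm; 4-parameter Hill fit against DMSO and 10 uM DA3003.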
# [5] = biological target: Glutathione peroxidase 1 (Homo sapiens) (UniProt P07203); assay: Primary qHTS Assay for Inhibitors of Recombinant Selenoprotein Glutathione Peroxidase 1 (GPX1) (AID 1845191); details: recombinant GPX1, GR-coupled NADPH fluorescence, 15 min; series mostly up to 48.8 µM; note: nearly all actives have a fitted effect of over 65% in size; note: potency is the fitted concentration of half-maximal effect
# In short: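 GR-coupled readout: NADPH consumption tracked by fluorescence, ex 340/em 450 nm, at t=0 and after 15 min at RT. Final mix 10 nM GPX1, 1 mM GSH, 0.5 mM CHP, 0.5 mM NADPH, 100 nM GR, 0.01% BSA, following 30 min enzyme–compound preincubation.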
# [6] = Primary fluorescence-based thiol-reactive (MSTI) qHTS assay for identification of artifact compounds. (AID 1845221); details: MSTI thiol-reactivity probe, 1 h; series mostly up to 53.8 µM;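 note: thiol-reactive compounds lower the probe fluorescence signal; nearly all actives have a fitted effect of over 65% in size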
# In short: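 qHTS titration of compound; 4 uM MSTI, PBS pH 7.4, 2% DMSO; 1 h RT, dark; fluorescence 525/598 nm; normalized to Acetyl-MSTI and MSTI; 4-parameter Hill fit.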
# Phospholipid hydroperoxide glutathione peroxidase GPX4 (Homo sapiens), sequence (P36969 whole entry, looked up): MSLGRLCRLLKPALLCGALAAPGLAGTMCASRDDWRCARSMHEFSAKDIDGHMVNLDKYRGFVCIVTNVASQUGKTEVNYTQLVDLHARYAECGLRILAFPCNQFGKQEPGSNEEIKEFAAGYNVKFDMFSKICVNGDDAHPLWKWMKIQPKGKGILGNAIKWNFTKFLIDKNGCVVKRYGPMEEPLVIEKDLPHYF
# Glutathione peroxidase 1 (Homo sapiens), sequence (P07203 whole entry, looked up): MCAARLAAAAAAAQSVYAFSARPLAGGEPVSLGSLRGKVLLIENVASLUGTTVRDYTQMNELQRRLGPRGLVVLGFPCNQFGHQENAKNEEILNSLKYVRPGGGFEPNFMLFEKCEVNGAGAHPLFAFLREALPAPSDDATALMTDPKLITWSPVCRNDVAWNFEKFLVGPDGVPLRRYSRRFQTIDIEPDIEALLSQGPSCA
smiles,measurement,setting,value
CC1(C)S[C@@H]2[C@H](NC(=O)[C@H](N)c3ccc(O)cc3)C(=O)N2[C@H]1C(=O)O,Potency,[1],inactive
same,Potency,[2],inactive
same,Potency,[3],inactive
same,outcome,[4],inactive
CC(=O)SCC(CC(=O)c1ccc(C)cc1)C(=O)O (stereo not given),Potency,[5],inactive
same,Potency,[1],inactive
same,outcome,[6],inactive
same,Potency,[3],inactive
same,outcome,[4],inactive
CC(C(=O)O)c1ccc(C(=O)c2ccccc2)s1 (stereo not given),Potency,[5],inactive
same,Potency,[1],inactive
O=C(O)c1cc(=O)c2ccccc2[nH]1,Potency,[5],inactive
same,Potency,[1],inactive
CCNC(=O)[C@H]1O[C@@H](n2cnc3c(N)nc(NCCc4ccc(CCC(=O)O)cc4)nc32)[C@H](O)[C@@H]1O,Potency,[5],inactive
same,Potency,[2],inactive
same,outcome,[6],inactive
same,Potency,[3],inactive
same,outcome,[4],inactive
CNC(=O)c1c(I)c(NC(=O)CCCCC(=O)Nc2c(I)c(C(=O)O)c(I)c(C(=O)NC)c2I)c(I)c(C(=O)O)c1I,Potency,[5],inactive
same,Potency,[1],inactive
COc1cc(CNC(=O)CCCC/C=C/C(C)C)ccc1O,Potency,[5],inactive
same,Potency,[2],inactive
same,outcome,[6],inactive
same,Potency,[3],inactive
same,outcome,[4],inactive
COc1ccc(-c2cc(=S)ss2)cc1,Potency,[5],11.4 µM (active)
same,Potency,[1],inactive
CC1(C)[C@@H](O[C@H]2O[C@H](C(=O)O)[C@@H](O)[C@H](O)[C@H]2O[C@@H]2O[C@H](C(=O)O)[C@@H](O)[C@H](O)[C@H]2O)CC[C@]2(C)[C@H]3C(=O)C=C4[C@@H]5C[C@@](C)(C(=O)O)CC[C@]5(C)CC[C@@]4(C)[C@]3(C)CC[C@@H]12,Potency,[1],inactive
same,Potency,[2],inactive
same,outcome,[6],inactive
same,outcome,[4],inactive
COc1cc(/C=C/C(=O)N2CCN(CC(=O)N3CCCC3)CC2)cc(OC)c1OC,Potency,[5],inactive
same,Potency,[1],inactive
same,Potency,[2],inactive
same,outcome,[6],inactive
same,Potency,[3],inactive
same,outcome,[4],inactive
Nc1ccc(O)c(C(=O)O)c1,Potency,[1],inactive
C/C(=N\O)c1ccc(OCC(=O)N2CCCCC2)cc1,Potency,[5],inactive
same,Potency,[1],inactive
same,outcome,[6],inactive
same,Potency,[3],inactive
same,outcome,[4],inactive
CN1[C@@H]2CC[C@H]1CC(OC(=O)C(CO)c1ccccc1)C2 (stereo not given in full),Potency,[1],inactive
same,Potency,[2],inactive
same,outcome,[6],inactive
same,Potency,[3],inactive
same,outcome,[4],inactive
O=C(O)CC1CC(c2ccccc2)=NO1 (stereo not given),Potency,[5],inactive
same,Potency,[1],inactive
same,Potency,[2],inactive
same,outcome,[6],inactive
same,Potency,[3],inactive
same,outcome,[4],inactive
CC1(C)[C@@H](O)CC[C@]2(C)[C@H]3C(=O)C=C4[C@@H]5C[C@@](C)(C(=O)O)CC[C@]5(C)CC[C@@]4(C)[C@]3(C)CC[C@@H]12,Potency,[5],inactive
same,Potency,[1],inactive and 8.91 µM (active)
same,Potency,[2],inactive
same,outcome,[6],inactive
same,Potency,[3],inactive
same,outcome,[4],inactive
CN1[C@@H]2CC[C@H]1CC(OC(c1ccccc1)c1ccccc1)C2 (stereo not given in full),Potency,[5],inactive
same,Potency,[1],inactive
same,Potency,[2],inactive
same,outcome,[6],inactive
same,Potency,[3],inactive
same,outcome,[4],inactive
CC(=O)O[C@H]1C[C@@]2(C)[C@@H](C[C@@H](O)[C@H]3[C@@]4(C)CC[C@@H](O)[C@@H](C)[C@@H]4CC[C@@]32C)/C1=C(\CCC=C(C)C)C(=O)O,Potency,[5],inactive
same,Potency,[1],inactive
same,Potency,[2],inactive
same,outcome,[6],inactive
same,Potency,[3],inactive
same,outcome,[4],inactive
O=C(O)[C@H](CC(=O)N1C[C@H]2CCCC[C@H]2C1)Cc1ccccc1,Potency,[5],inactive
same,Potency,[1],inactive
same,Potency,[2],inactive
same,outcome,[6],inactive
same,Potency,[3],inactive
same,outcome,[4],inactive
C[C@H](O)[C@H](O)[C@H]1CNc2nc(N)[nH]c(=O)c2N1,Potency,[5],18 µM (active)
same,Potency,[1],20.2 µM (active)
same,Potency,[2],inactive
same,outcome,[6],inactive
same,Potency,[3],inactive
same,outcome,[4],inactive
C=CCc1cccc(/C=N/NC(=O)CN2CCN(Cc3ccccc3)CC2)c1O,Potency,[5],inactive
same,Potency,[1],inactive
COC(=O)[C@H]1[C@H]2C[C@@H]3c4[nH]c5cc(OC)ccc5c4CCN3C[C@H]2C[C@@H](OC(=O)/C=C/c2cc(OC)c(OC)c(OC)c2)[C@@H]1OC,Potency,[5],inactive
same,Potency,[2],inactive
same,Potency,[3],inactive
CC(C(=O)O)c1ccc2c(c1)[nH]c1ccc(Cl)cc12 (stereo not given),Potency,[5],inactive
same,Potency,[1],inactive
same,Potency,[2],inactive
same,outcome,[6],inactive
same,outcome,[4],inactive
Cc1onc(-c2c(F)cccc2Cl)c1C(=O)N[C@@H]1C(=O)N2[C@@H]1SC(C)(C)[C@@H]2C(=O)O,Potency,[5],inactive
same,Potency,[1],inactive
same,Potency,[2],inactive
same,outcome,[6],inactive
same,Potency,[3],inactive
CN1C2CC(OC(=O)[C@H](CO)c3ccccc3)CC1C1OC12 (stereo not given in full),Potency,[5],inactive
same,Potency,[1],inactive
CC(C)NC[C@@H](O)c1ccc(O)c(O)c1,Potency,[5],inactive
same,Potency,[1],inactive
O=C(O)Cc1cccc(-c2cc(CCCCCCc3ccc(O[C@H]4O[C@H](CO)[C@@H](O)[C@H](O)[C@@H]4O)c(-c4cccc(CC(=O)O)c4)c3)ccc2O[C@H]2O[C@H](CO)[C@@H](O)[C@H](O)[C@@H]2O)c1,"activity, negative = inhibition",[5],-5.05% [at 0.4 µM] (inactive)
same,"activity change, negative = inhibition",[1],-19% [at 0.409 µM] (inactive)
same,outcome,[2],inactive [at 0.464 µM]
same,"activity change, negative = thiol reactive",[6],33.1% [at 0.461 µM] (inactive)
same,"activity, negative = inhibition",[3],3.7% [at 0.464 µM] (inactive)
same,redox activity (% of DA3003),[4],1.45% [at 0.461 µM] (inactive)
COc1cc(NC(C)CCCN)c2ncccc2c1 (stereo not given),Potency,[1],inactive
C=CCCCCCCCCC(=O)O,Potency,[5],inactive
same,Potency,[1],inactive
C#CC1(O)CC[C@H]2[C@@H]3CCC4=CCCC[C@@H]4[C@H]3CC[C@@]21C (stereo not given in full),Potency,[1],inactive
O=C1CC[C@@H](C(=O)N2CSC[C@H]2C(=O)O)N1 ([pGlu]-[Thz]-OH),Potency,[5],inactive
same,Potency,[2],inactive
same,outcome,[6],inactive
same,Potency,[3],inactive
same,outcome,[4],inactive
CCCSc1ccc2nc(NC(=O)OC)[nH]c2c1,Potency,[5],inactive
same,Potency,[1],inactive
CC(=O)c1ccc(OCC(=O)N2CCCCC2)cc1,Potency,[5],inactive
same,Potency,[2],inactive
same,outcome,[6],inactive
same,Potency,[3],inactive
same,outcome,[4],inactive
